Measured values taken from PubChem BioAssay AID504339 (National Center for Advancing Translational Sciences (NCATS), 2011).
Among all 390,000 compounds or so, about 17,000 (4.4%) were called active. Inconclusive results (about 8%) are left out. Calls come from the whole dose curve; as a rule, active = well fitted inhibition curve with a large enough effect; inconclusive = small, poorly fitted or top-dose-only effect; inactive = no such curve, though single readings can be large or run the other way. The full list was thinned out, with actives kept by preference.

Each molecule was assayed against Lysine-specific demethylase 4A (Homo sapiens) (UniProt O75164) (assay: qHTS Assay for Inhibitors of JMJD2A-Tudor Domain). Conditions: AlphaScreen JMJD2A-Tudor / H3K4me3 peptide binding; series mostly up to 114 µM; activity change, negative = inhibition: at the top concentration.
Chain of Lysine-specific demethylase 4A (Homo sapiens) (O75164 whole entry, looked up, the tested form may be a part): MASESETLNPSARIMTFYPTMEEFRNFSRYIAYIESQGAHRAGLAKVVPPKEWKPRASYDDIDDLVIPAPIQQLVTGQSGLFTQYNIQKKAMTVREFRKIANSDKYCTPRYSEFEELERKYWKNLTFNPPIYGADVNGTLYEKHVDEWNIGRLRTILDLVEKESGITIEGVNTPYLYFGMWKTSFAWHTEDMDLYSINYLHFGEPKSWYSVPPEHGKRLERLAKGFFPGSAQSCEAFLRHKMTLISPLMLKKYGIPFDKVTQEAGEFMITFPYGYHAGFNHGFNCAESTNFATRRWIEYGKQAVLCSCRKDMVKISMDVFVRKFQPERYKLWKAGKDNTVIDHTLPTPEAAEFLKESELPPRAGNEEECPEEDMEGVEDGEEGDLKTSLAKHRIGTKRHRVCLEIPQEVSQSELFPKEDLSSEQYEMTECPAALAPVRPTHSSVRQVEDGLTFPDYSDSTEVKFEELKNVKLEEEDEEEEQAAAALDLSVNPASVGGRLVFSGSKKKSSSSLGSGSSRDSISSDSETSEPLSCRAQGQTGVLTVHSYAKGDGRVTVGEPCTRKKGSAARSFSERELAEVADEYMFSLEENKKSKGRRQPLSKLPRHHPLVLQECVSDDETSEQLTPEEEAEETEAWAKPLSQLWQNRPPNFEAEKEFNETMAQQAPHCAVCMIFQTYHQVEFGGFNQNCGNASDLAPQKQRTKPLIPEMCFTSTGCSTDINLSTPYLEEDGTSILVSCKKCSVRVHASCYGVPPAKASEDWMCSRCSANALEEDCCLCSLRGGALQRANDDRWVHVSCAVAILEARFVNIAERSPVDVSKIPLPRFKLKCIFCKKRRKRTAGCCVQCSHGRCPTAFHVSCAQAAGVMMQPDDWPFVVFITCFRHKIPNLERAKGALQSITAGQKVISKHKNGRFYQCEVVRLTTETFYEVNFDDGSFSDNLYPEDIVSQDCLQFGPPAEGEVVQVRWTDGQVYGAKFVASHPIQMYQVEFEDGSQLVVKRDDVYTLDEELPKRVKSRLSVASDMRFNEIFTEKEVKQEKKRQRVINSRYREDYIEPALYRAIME
Source text: JMJD2A is a jumonji-domain-containing lysine demethylase that uses Fe(II) together with 2-OG to effect oxidative demethylation of histones. Methylation is one of many […] modification that affect epigenetic transcription. […] It is proposed that the functions of JmjD2A binding to the histones, is to maintain marks after they are installed and to spread the modifications by […], establishing a self-propagating cycle for rapid methylation over a large area of chromatin. […] Thus, small molecule targeting of the JMJD2A-tudor domain interaction with its target methylhistone mark is expected to enable sophisticated experiments probing the fine regulatory pathways leading to selective demethylation of a given methyllysine locus based on the methylation state of adjacent histone marks. A quantitative high throughput AlphaScreen has been developed to identify small molecule inhibitors based on a protocol published by NCGC and SGC [4].
Although AlphaScreen has significant advantages with its utility in a variety of epigenetic target assays, the primary screening data provided in this deposition should be used with caution due to the prevalence of screening artifacts. The top compound concentration tested was high (>100uM) in this assay, which increases number of actives and potential artifacts. An AlphaScreen counterscreen is highly recommended to be run against any putative actives to eliminate non-specific artifacts. Alternatively, one can use other AlphaScreen assays in PubChem to filter out promiscuous hits.
[1] Lee, J. et al. Distinct binding modes specify the recognition of methylated histone H3K4 and H4K20 by JMJD2A-tudor. Nat Struct Mol Biol. 15(1); 109-11. 2008. PMID: 18084306
[2] Yasgar, et al. Compound Management for Quantitative High-Throughput Screening. JALA. 2008 Apr;13(2):79-89. PMID: 18496600
[3] Inglese, et al. Quantitative high-throughput screening: a titration-based approach that efficiently identifies biological activities in large chemical libraries. Proc Natl Acad Sci. 1;103(31):11473-8. 2006. PMID: 16864780
[4] Quinn et al. A homogeneous method for investigation of methyl-dependent protein-protein interactions in epigenetics. Nucleic Acids Res., 38(2):e11. 2010. PMID: […]
[5] Baell,Holloway. New substructure filters for removal of pan assay interference compounds (PAINS) from screening libraries and for their exclusion in bioassays. J Med Chem. 53(7):2719-40. 2010. PMID: 20131845
NIH Molecular Libraries Probe Production Network [MLPCN]
NIH Chemical Genomics Center [NCGC]
Structural Genomics Consortium (SGC)
To each well of a 1,536w plate, 2ul of JMJD2A-Tudor (final 100nM) and 1ul biotinylated histone peptide methylated at Lys4 [b-H3(1-18)K4me3] (final 50nM) were added in 1x PBS buffer, pH 7.4, containing 0.01% Tween-20, using a nanoliter dispenser. Formation of a protein-peptide complex proceeded at room temperature for 30 min. A Kalypsys pin-tool transferred 23nl of library compound solution in DMSO to each well. Following a 30 min incubation of the protein-peptide complex with compounds at room temperature, a mixture of 40 µg/mL each streptavidin-coated donor and nickel chelate acceptor AlphaScreen beads (final 10 µg/mL) was added in a 1ul dispense for a final volume of 4ul, followed by a brief centrifugation (1000 rpm, 1 min). Plates were incubated protected from the light for 20 min at room temperature. Microplates were then read on an EnVision multilabel plate reader using the 1,536 plate HTS AlphaScreen aperture (excitation time 80 ms, measurement time 240 ms).
% is set by controls: 0 for no effect and ±100 for the full control effect; potency is the fitted concentration of half-maximal effect.
Note: nearly all actives have a fitted effect of over 50% in size.

Activity change, negative = inhibition, inactive:
CC(C)(C)OC(=O)N1CCC(c2c(C(=O)NCCc3ccsc3)cnn2-c2ccc(F)cc2F)CC1 -30.7%
Cc1cc(/C=N/n2cnnc2)c(C)n1-c1ccc2ncccc2c1 -26.6%
COc1cccc(CNC(=O)CSc2c3c(nc4cc(Cl)ccc24)CCCC3)c1 0.331%
CCOc1ccc(CNCc2c(C(=O)O)c(C)n(Cc3cccc(OC)c3)c2C)cc1OC -26.2%
Cc1cc(C)c2oc(C(=O)Nc3ccc(S(=O)(=O)N(C)c4ccccc4)cc3)cc(=O)c2c1 -9.03%
COc1ccccc1OCCOc1ccc(/C=C2\C(=N)N3N=C(C)SC3=NC2=O)cc1 -14.5%
CCN(CC)S(=O)(=O)c1ccc2c(c1)nc(CN(C)C(=O)Nc1ccc(Cl)cc1)n2C -0.993%
CN(CC(=O)Nc1cccc(C(F)(F)F)c1)S(=O)(=O)c1cccs1 0.683%
Cc1nn(C(C)C(=O)Nc2ccc(C(C)C)cc2)c(=O)c2c1sc1ccccc12 (stereo not given) -22.2%
Cc1cccc(NC(=O)c2ccc(F)c(S(=O)(=O)N(C)C3CCCCC3)c2)c1 -12.2%
CCc1nn(CC(=O)N2CCN(c3cccc(C(F)(F)F)c3)CC2)c(=O)c2cc3occc3n12 -7.05%
O=C(O)c1ccc(-n2nc(-c3ccccc3)c3ccccc3c2=O)cc1 -7.69%
COc1ccc(NC(=O)CN2CCCN(Cc3ccccc3)S2(=O)=O)cc1 -17.2%
COc1cccc2c1cc1c(=O)n(CC(=O)N3CCN(c4cccc(Cl)c4)CC3)nc(C)n12 -10.5%
Cc1ccc(CCNC(=O)c2ccc3c(c2)nc2n3CCC(C)C2)cc1 (stereo not given) -11%
Cc1ccc(Cl)cc1NC(=O)CCC(=O)N1CC(C)Sc2ccccc21 (stereo not given) 0%
COc1ccc(N2CCN(S(=O)(=O)CCNC(=O)C(c3ccccc3)c3ccccc3)CC2)cc1 -14.1%
CCOC(=O)c1c(NC(=O)c2ccc(S(=O)(=O)N3CCCC(C)C3)cc2)sc2c1CCN(C(C)C)C2 (stereo not given) -29.7%
COc1ccc(C)cc1NC(=O)CCc1c(C)nn(-c2ccc(N3CCOCC3)nn2)c1C -25%
CC(=O)N1CCN(C(=O)c2cc(-c3ccc(C)o3)nc3ccccc23)CC1 -10.9%
COc1ccc(CNC(=O)c2ccc3c(c2)nc2n3CCOC2)c(OC)c1 -9.74%
Cc1cc([N+](=O)[O-])ccc1NS(=O)(=O)c1ccccc1 -13.1%
CCC(C(=O)Nc1cccc(Cl)c1C)n1nc(-c2ccc(C)cc2)ccc1=O (stereo not given) 1.57%
Cc1ccc(CN2C(=O)SC(Nc3ccccc3)C2=O)cc1 (stereo not given) 14.8%
CCC(=O)Nc1nnc(S(=O)(=O)N(CC(C)C)c2ccccc2)s1 -3.73%
COc1ccc(C(=O)COC(=O)CCCC(=O)Nc2cc(C(F)(F)F)ccc2Cl)cc1 17%
O=C(Nc1ccc(Oc2ccccc2)cc1)C1CCN(S(=O)(=O)c2ccc(Cl)cc2)CC1 2.08%
CCN(CC)S(=O)(=O)c1ccc(NC(=O)c2cnc(C)cn2)cc1 0.664%
COc1ccc(C2Nc3ccccc3C(=O)N2Cc2ccccc2)cc1Cn1nnc2ccccc21 (stereo not given) -11.9%
O=C(Nc1ccccc1Cl)N1CCC(CN2CCCCC2)CC1 3.85%
Cc1cc(NC(=O)COc2ccccc2C#N)no1 -12.1%
COc1ccccc1C(=O)Nc1c(C(=O)N(C)Cc2ccccc2)sc2nc(C)c(Cl)c(C)c12 -16.8%
O=C(Nc1cccc(Cl)c1)c1csnn1 -22.8%
O=C(CCC1N=C2c3ccccc3N=C(SCc3ccccc3F)N2C1=O)NCCc1ccccc1 (stereo not given) -18%
COc1cccc(CNCc2c(C(=O)O)n(Cc3ccc(C)cc3)c3cc(C)ccc23)c1OC -27.8%
Cc1ccccc1OCC(=O)N(Cc1cccc(F)c1)C1CCS(=O)(=O)C1 (stereo not given) -5.52%
Cc1ccc(COc2ccc(/C=N/NC(=O)CN3CCCCC3)cc2)cc1 -22.4%
Cc1cc(C)cc(OC(C)C(=O)Nc2nc3c(s2)CCCC3)c1 (stereo not given) -28.1%
CCOC(=O)N1CCc2c(sc3c2c(=O)n(-c2ccc(CC)cc2)c(=O)n3C)C1 -3.31%
Cc1ccc(C(=O)N2c3ncnn3C3(CCCCC3)[C@@H]3CCCC[C@@H]32)cc1 -23.8%

Potency, active:
Nc1ccc(N=Nc2ccccc2Cl)c(N)n1 25.1 µM
CN(CC(=O)NCc1ccc(Cl)cc1)S(=O)(=O)c1cccs1 89.1 µM
COc1ccc(C(=O)CSc2n[nH]c(N)n2)cc1 56.2 µM
N#Cc1c(N)sc2c1CCN(C(=O)OCc1ccccc1)C2 56.2 µM
COc1ccc(-c2nc3c4ccccc4n(CC(=O)Nc4ccc(C(C)=O)cc4)c(=O)n3n2)cc1 8.91 µM
CCc1ccccc1N(CC(=O)NCC1CCCO1)C(=O)CCC(=O)Nc1nccs1 (stereo not given) 25.1 µM
COc1ccc(-c2cc(C3CCN(c4ncccc4[N+](=O)[O-])CC3)[nH]n2)cc1 56.2 µM
COc1ccc(C2Nc3ccccc3C(=O)N2Cc2ccco2)cc1COc1cccc(NC(C)=O)c1 (stereo not given) 50.1 µM
Cc1ccc(C)c(NC(=S)NNC(=S)Nc2ccc(C(C)C)cc2)c1 56.2 µM
Cc1ccc(S(=O)(=O)N2CCC(N3CCCCCC3)CC2)cc1 0.891 µM
